Reference: ChEMBL document CHEMBL3988442, “University of Dundee, Small-Polar-MMV Screening Library” (2021)
About 13,000 (27%) of roughly 48,000 compounds showed an effect of 50% or more. Some of the results follow.

What follows are compounds tested on Wolbachia pipientis (assay: Anti-Wolbachia Cell-Based Screen). Conditions: 5 µM.
Format: functional
Set-up: scale not given: in the data most compounds retested in dose-response had high values

| SMILES | Percent Effect [%] |
| --- | --- |
| Oc1c(F)cc(CNc2cccc(-c3nnc[nH]3)c2)cc1F | 3.752 |
| Cc1ccc(F)cc1-n1c(CCCN2CCOCC2)n[nH]c1=O | 109.2 |
| CCNC(=O)CCC(=O)NC(Cc1ccccc1)c1sccc1C (configuration not stated) | -7.516 |
| Cc1nnc2ccc(N3CCN(Cc4nccn4C)CC3)nn12 | -5.258 |
| CC(=O)c1cc(CC(=O)NCc2ccc(CN(C)C)cc2)cs1 | -9.398 |
| Cc1nsc(NC2CCOC3(CCCCC3)C2)n1 (configuration not stated) | -0.6251 |
| Cc1occc1C(=O)N1C[C@@H]2[C@@H](C1)OCC(=O)N2Cc1cccnc1.O=C(O)C(F)(F)F | -5.789 |
| CN1CCC(Cc2noc(-c3cn(Cc4ccc(F)cc4)nn3)n2)CC1 | -9.878 |
| Cc1nc(C)c(C)c(NCCSCc2[nH]cnc2C)n1 | -16.36 |
| COc1ccc2ccccc2c1CNCC1CCS(=O)(=O)C1.Cl (configuration not stated) | 9.511 |
| CC1CCN(C(=O)[C@H]2C[C@@H]3CCN(CC4CCOCC4)C[C@@H]3O2)CC1.O=C(O)C(F)(F)F | -3.152 |
| COc1ccc(CN2CC[C@H](NC(C)=O)[C@@H](O)CC2)c(OC)c1 | -2.423 |
| COCC1COCCC12CCN(C(=O)CCc1ccccc1)CC2 (configuration not stated) | -6.521 |
| Cn1ncc(N2CCC(CNC3CC(c4ccccc4)C3)CC2)cc1=O (configuration not stated) | 0.2132 |
| CCc1ncc2c(n1)CN(Cc1nc(-c3ccco3)oc1C)CC2 | 106.4 |
| COc1cc(OC)cc(N2CCC(NCc3cc[nH]n3)C2)c1 (configuration not stated) | -8.563 |
| CN(C)c1ccc(CCCNC(=O)NCC(O)c2ccsc2)cc1 (configuration not stated) | 3.16 |
| CCCc1cc(N(CCOC)CC(F)F)n2ncnc2n1 | -3.752 |
| O=C(CCC1CCCCC1)NCc1nnc2ccccn12 | -0.7171 |

| SMILES | Percent Effect [%] |
| --- | --- |
| COCCC(=O)N1CCC2(CN(Cc3ccc(OC)c(F)c3)C2)C1 | 5.323 |
| CNC(=O)[C@@H](c1ccccc1OC)N1CCC[C@H]1C(=O)NC(C)(C)C.Cl | 1.665 |
| CC(C)C(=O)N1CCC(NCc2c(C(C)C)nn(C)c2N(C)C)CC1 | -18.23 |
| Cc1ncsc1C(=O)N1CCCCC1c1cc2nc(C)c(C)c(O)n2n1 (configuration not stated) | 146.5 |
| CSCC(C)NCc1ccc2[nH]c(C)c(C)c2c1 (configuration not stated) | 7.257 |
| COCc1nc2cc(NCc3ccncc3)ccc2o1 | 5.074 |
| O=C(C1CCOC1)N1C[C@H]2CN(Cc3cccc(F)c3)C(=O)[C@H]2C1 (some centres not stated) | 101.2 |
| CN(C)C(=O)C1CN(Cc2ccccn2)CCN(S(C)(=O)=O)C1 (configuration not stated) | 88.48 |
| CCOc1ncnc2c1CCN(S(=O)(=O)C1CC1)CC2 | 10.58 |
| CC(=O)N[C@@H]1C[C@H](Cc2ccccc2)O[C@H](c2ccc(C(=O)O)cc2)C1 | -2.466 |
| Cc1ccsc1[C@@H]1CCN(C(=O)CCC(=O)c2ccccc2)C[C@H]1O | -8.391 |
| O=C(CCNC(=O)NC1CC1)NCc1ccccc1 | 4.625 |
| COc1ccc(C(=O)N2C[C@@H](C(=O)O)[C@H](c3ccccc3)C2)c(O)c1 | 5.335 |
| CN1CCCC1c1ccc(C(=O)N2CCc3ccccc3C2)s1 (configuration not stated) | 10.54 |
| O=C(CNC(=O)C1CCCC1)NCc1cnn(-c2ccc(F)cc2F)c1 | -3.155 |
| N#Cc1cccc(CN2CC[C@@H]3CO[C@@H](CN4CCCC4)[C@@H]3C2)c1.O=C(O)C(F)(F)F.O=C(O)C(F)(F)F | -0.4401 |
| CC(C)(O)CCc1cccc(C(=O)NCCC2=CSC3=NCCCN23)c1 | 99.07 |
| Cc1cnn(CC2CCCN2CC(=O)Nc2nncs2)c1 (configuration not stated) | 1.96 |
| CCc1nnsc1C(=O)N1CCN(CC(O)C(C)(C)C)CC1 (configuration not stated) | 3.041 |

| SMILES | Percent Effect [%] |
| --- | --- |
| Cc1nn(C)c(C)c1CC(=O)N1CCC(Nc2cccnn2)CC1 | -9.502 |
| C1CCC(CN2Cc3nnn(CC4CC4)c3C(COCC3CC3)C2)C1.O=C(O)C(F)(F)F (configuration not stated) | 107.6 |
| Cc1ccc(O)c(C(=O)N2CCC(CNC(=O)OC(C)(C)C)C2)c1 (configuration not stated) | 18.78 |
| Cc1cc2c(c(-c3c[nH]c(C)n3)c1)OC(CN)C2 (configuration not stated) | 10.27 |
| Cc1cnn(CCNCc2csc(C)n2)c1 | 11.83 |
| COc1ccc(-c2cnc(CN3CCn4c(C)nnc4C3)o2)cc1 | -11.18 |
| COCCO[C@H]1CCN(C(=O)c2cnccn2)[C@H]1Cc1ccncc1 | -26.79 |
| O=C(O)Cc1cccc(-n2ccnc2-c2ccc(F)c(Cl)c2)c1 | -0.5745 |
| O=S(=O)(NCC1CCN(c2cnccn2)CC1)c1cccs1 | 107.7 |
| O=c1ccc(-c2cccs2)nn1CN1CCCCCC1 | 6.119 |
| CCN1CCn2c(C)cnc2C12CCN(C(=O)C(C)C)CC2.O=C(O)C(F)(F)F.O=C(O)C(F)(F)F | 108.7 |
| COCCN1CCC(CN(CC2CCCO2)C(=O)Cc2cccs2)CC1 (configuration not stated) | 153.6 |
| COCc1ccc(C(=O)N2CCCN(Cc3cscn3)CC2)cc1 | 110 |
| CC(C)OCCC(=O)N(C)CCCc1cc(-c2ccccc2)no1 | 2.535 |
| Cc1nn(CC(=O)O)c2nccc(-c3ccc(F)cc3)c12 | 132.8 |
| CCc1cc(NCCc2cccnc2)n2nc(C)c(C)c2n1 | 15.8 |
| Clc1ccc(NCc2nnc(C3CC3)o2)cc1Cl | -1.785 |
| N#Cc1cccc(N2CCCC3(CCC(=O)N(C4CCCC4)C3)C2)n1 (configuration not stated) | 106.1 |
| COc1cccc(S(=O)(=O)N2CCn3cnc(COCC4CC4)c3C2)c1 | -6.989 |
